What all share (experiment): DAPPL (digital affinity profiling via proximity ligation, sequencing); 10 mM Tris-HCl pH 7.5, 50 mM NaCl, 1 mM DTT, 4% glycerol, room temperature, 30 min; GST-TFs on glutathione beads, 16-mer random dsDNA library, 0.1% formaldehyde crosslink after washing; high values mean tight binding
The target in one assay is T1, FEV (Homo sapiens, UniProt Q99581 1-238).
T1 sequence: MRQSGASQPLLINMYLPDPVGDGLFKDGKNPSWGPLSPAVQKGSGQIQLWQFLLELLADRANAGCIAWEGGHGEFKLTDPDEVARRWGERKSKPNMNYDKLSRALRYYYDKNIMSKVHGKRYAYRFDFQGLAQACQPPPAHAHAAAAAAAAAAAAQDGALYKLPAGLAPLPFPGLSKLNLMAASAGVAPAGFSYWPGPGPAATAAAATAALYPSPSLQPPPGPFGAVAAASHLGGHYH
The following applies: protein: recombinant; tags: N-terminal GST; dsDNA, one strand shown. In short, it runs like this: (§1)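 Binding signal is defined as a hexamer's read frequency for one factor over its frequency for the tag-only sample. To obtain reads, GST-fused human transcription factors were expressed in yeast, captured on glutathione beads, barcoded with DNA and pooled with that sample. Pools met 200 nmole of a 16-mer random double-stranded DNA library in Tris/NaCl/DTT/glycerol buffer for 30 min at room temperature before washing, 0.1% formaldehyde crosslinking, proximity ligation (BsaI/T4 ligase, 1 h, 37 °C), PCR and Illumina NextSeq500 sequencing.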

A further assay deals with ETV5 (Homo sapiens, UniProt P41161 1-510). The following applies: protein: recombinant; tags: N-terminal GST; dsDNA, one strand shown. The gist of the method: as §1
Sequence of ETV5 (P41161 whole entry): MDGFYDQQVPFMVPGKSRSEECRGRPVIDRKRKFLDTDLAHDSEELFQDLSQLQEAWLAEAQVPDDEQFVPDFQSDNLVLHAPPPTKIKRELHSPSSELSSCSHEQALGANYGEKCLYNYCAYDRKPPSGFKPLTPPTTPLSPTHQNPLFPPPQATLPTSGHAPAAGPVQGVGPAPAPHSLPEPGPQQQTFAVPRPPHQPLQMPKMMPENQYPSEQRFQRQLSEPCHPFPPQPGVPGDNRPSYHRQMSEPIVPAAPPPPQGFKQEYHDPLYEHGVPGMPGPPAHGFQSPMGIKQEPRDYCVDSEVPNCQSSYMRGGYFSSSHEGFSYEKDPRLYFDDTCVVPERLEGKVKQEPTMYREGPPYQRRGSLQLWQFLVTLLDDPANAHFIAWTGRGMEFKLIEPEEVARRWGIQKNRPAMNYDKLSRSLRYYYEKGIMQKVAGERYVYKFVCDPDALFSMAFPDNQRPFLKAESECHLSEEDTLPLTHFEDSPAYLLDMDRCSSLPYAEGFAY
The target in the next assay is HSF1 (Homo sapiens, UniProt Q00613 1-529). To be noted: protein: recombinant; tags: N-terminal GST; chain copies: 3; dsDNA, one strand shown. The gist of the method: as §1
Sequence of HSF1 (Q00613 whole entry): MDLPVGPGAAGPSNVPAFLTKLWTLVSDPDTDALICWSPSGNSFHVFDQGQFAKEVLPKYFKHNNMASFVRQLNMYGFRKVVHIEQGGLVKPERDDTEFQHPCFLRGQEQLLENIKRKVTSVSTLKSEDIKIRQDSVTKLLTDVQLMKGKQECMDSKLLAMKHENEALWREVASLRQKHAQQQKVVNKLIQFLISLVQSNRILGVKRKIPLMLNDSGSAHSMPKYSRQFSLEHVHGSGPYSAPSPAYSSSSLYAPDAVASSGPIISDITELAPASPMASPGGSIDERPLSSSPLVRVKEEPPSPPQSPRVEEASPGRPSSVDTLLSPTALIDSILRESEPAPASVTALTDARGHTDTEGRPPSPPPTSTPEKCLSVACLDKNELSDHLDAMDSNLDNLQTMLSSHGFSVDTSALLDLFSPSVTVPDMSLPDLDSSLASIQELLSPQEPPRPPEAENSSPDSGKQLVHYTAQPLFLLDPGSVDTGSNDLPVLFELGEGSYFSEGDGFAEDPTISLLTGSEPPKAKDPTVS
The target in a further assay is T2, SPIC (Homo sapiens, UniProt Q8N5J4 1-248).
T2 sequence: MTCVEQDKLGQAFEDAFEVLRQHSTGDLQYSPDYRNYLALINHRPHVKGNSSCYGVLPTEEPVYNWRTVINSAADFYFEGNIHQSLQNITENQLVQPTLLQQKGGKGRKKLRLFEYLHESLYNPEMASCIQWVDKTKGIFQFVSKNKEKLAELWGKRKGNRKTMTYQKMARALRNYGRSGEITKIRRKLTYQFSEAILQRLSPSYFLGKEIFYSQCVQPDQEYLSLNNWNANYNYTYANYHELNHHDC
The following applies: protein: recombinant; tags: N-terminal GST; dsDNA, one strand shown. The gist of the method: as §1

The target in the next assay is ELF4 (Homo sapiens, UniProt Q99607 1-663). The following applies: protein: recombinant; tags: N-terminal GST; dsDNA, one strand shown. The gist of the method: as §1
Sequence of ELF4 (Q99607 whole entry): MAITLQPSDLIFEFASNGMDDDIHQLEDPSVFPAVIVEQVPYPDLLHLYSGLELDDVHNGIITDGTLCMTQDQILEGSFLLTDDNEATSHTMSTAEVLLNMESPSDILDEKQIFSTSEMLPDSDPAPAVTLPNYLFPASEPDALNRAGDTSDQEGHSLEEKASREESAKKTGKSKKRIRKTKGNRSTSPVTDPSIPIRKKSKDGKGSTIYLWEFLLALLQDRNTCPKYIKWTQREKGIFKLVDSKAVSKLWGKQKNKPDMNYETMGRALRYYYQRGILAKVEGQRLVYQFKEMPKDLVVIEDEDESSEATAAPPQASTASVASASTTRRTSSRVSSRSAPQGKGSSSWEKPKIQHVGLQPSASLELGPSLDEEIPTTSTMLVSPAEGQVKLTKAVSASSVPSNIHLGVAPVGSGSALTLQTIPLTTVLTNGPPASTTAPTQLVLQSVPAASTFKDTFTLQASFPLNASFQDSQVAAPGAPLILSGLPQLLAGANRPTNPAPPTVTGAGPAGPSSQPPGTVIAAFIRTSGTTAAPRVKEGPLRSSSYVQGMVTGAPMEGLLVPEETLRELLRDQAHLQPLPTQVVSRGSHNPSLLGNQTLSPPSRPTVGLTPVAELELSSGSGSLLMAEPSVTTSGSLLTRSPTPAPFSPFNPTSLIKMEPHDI
In a further assay the target is T3, ELK4 (Homo sapiens, UniProt P28324-2 1-405).
T3 sequence: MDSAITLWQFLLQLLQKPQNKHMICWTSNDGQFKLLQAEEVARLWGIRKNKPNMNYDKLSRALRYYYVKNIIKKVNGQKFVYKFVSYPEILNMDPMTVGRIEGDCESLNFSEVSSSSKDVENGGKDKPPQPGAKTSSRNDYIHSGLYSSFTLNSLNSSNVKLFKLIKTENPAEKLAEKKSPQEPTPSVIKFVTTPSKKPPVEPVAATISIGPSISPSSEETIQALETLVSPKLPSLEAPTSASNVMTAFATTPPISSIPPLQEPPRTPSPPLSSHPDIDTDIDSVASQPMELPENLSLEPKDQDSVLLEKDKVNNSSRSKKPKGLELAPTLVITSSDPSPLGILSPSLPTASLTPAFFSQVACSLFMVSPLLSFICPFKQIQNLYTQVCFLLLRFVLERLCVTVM
The following applies: protein: recombinant; tags: N-terminal GST; dsDNA, one strand shown. In short, it runs like this:
as §1

For the next assay, the target named is T4, ETV2 (Homo sapiens, UniProt O00321 1-342).
T4 sequence: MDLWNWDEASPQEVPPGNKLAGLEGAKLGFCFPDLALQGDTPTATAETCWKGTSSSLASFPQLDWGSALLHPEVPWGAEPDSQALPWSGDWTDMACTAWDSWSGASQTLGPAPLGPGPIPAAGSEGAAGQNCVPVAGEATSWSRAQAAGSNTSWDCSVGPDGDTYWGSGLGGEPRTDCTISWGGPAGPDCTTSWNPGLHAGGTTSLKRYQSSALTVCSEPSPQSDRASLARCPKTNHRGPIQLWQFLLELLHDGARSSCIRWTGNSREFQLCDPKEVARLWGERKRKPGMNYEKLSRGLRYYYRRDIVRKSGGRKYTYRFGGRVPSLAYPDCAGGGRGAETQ
To be noted: protein: recombinant; tags: N-terminal GST; dsDNA, one strand shown. In short, it runs like this: as §1

The next assay has as its target T5, ELF3 (Homo sapiens, UniProt P78545 1-371).
T5 sequence: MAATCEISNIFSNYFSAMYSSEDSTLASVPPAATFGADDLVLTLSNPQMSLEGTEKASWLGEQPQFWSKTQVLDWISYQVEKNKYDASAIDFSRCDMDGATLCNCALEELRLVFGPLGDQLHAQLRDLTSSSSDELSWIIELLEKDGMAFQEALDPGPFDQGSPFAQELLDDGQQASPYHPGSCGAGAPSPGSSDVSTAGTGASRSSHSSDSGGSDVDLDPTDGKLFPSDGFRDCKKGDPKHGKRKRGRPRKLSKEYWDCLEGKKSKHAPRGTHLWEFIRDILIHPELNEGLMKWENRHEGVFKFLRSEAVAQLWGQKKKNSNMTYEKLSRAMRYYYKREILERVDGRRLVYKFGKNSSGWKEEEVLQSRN
To be noted: protein: recombinant; tags: N-terminal GST; dsDNA, one strand shown. In short, it runs like this: as §1

Another assay deals with CRX (Homo sapiens, UniProt O43186 1-299). To be noted: protein: recombinant; tags: N-terminal GST; dsDNA, one strand shown. The gist of the method:
as §1

The next assay deals with ETV1 (Homo sapiens, UniProt P50549 1-477). The following applies: protein: recombinant; tags: N-terminal GST; dsDNA, one strand shown. The gist of the method: as §1
Sequence of ETV1 (P50549 whole entry): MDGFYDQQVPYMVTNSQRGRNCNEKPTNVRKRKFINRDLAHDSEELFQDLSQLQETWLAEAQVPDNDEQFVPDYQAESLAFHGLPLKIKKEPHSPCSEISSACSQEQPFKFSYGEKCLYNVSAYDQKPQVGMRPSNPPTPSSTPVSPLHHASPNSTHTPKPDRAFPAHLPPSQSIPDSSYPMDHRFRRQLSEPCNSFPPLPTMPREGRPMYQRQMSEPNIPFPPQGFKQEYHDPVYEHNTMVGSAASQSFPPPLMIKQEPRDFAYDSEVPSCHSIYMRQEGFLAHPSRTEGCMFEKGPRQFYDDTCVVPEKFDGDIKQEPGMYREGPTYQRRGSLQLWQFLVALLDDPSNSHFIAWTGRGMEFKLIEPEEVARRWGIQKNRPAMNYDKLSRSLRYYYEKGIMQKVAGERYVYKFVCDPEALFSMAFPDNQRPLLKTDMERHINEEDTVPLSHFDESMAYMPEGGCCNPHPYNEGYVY
The target of another assay is T6, ERF (Homo sapiens, UniProt P50548 1-548).
T6 sequence: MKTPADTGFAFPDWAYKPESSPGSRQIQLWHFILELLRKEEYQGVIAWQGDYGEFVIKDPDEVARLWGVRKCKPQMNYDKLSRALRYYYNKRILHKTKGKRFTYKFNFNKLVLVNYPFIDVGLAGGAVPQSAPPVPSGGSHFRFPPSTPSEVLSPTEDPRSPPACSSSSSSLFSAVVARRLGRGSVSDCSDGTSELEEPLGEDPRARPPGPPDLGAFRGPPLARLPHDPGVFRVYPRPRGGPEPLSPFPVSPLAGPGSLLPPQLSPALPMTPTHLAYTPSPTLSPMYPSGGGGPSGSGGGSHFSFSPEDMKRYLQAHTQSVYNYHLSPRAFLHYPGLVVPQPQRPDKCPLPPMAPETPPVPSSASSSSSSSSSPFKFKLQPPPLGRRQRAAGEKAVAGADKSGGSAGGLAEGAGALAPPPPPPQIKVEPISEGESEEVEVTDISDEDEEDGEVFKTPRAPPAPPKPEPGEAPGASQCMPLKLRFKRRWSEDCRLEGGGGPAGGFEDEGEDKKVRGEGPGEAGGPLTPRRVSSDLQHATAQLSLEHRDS
To be noted: protein: recombinant; tags: N-terminal GST; dsDNA, one strand shown. In short, it runs like this: as §1

The target of another assay is T7, ETV3L (Homo sapiens, UniProt Q6ZN32 1-361).
T7 sequence: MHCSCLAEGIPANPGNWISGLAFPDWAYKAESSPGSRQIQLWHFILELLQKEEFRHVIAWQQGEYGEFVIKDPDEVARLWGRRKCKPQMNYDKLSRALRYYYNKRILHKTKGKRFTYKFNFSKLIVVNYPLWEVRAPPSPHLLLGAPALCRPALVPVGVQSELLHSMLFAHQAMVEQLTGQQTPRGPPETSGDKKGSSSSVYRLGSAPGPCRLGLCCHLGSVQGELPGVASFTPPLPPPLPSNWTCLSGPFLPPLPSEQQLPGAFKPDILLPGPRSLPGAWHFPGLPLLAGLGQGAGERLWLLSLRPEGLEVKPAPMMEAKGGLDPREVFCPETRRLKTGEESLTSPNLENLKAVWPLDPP
To be noted: protein: recombinant; tags: N-terminal GST; dsDNA, one strand shown. The gist of the method: as §1

The next assay addresses T8, ETS2 (Homo sapiens, UniProt P15036 1-469).
T8 sequence: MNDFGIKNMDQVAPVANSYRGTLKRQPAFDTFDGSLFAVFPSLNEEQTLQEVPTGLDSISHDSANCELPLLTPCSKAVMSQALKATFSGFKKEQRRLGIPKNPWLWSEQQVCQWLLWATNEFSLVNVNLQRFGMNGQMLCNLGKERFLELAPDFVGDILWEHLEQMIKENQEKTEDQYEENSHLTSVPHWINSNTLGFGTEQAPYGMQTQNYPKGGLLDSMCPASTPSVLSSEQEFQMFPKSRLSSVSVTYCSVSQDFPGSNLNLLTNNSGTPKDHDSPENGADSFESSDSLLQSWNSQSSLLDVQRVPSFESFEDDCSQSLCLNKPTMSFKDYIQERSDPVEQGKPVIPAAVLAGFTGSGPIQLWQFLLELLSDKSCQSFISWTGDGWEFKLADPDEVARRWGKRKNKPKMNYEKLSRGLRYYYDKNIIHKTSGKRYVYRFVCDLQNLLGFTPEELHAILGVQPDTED
The following applies: protein: recombinant; tags: N-terminal GST; dsDNA, one strand shown. In short, it runs like this: as §1

In the next assay the target is T9, SPDEF (Homo sapiens, UniProt O95238 1-335).
T9 sequence: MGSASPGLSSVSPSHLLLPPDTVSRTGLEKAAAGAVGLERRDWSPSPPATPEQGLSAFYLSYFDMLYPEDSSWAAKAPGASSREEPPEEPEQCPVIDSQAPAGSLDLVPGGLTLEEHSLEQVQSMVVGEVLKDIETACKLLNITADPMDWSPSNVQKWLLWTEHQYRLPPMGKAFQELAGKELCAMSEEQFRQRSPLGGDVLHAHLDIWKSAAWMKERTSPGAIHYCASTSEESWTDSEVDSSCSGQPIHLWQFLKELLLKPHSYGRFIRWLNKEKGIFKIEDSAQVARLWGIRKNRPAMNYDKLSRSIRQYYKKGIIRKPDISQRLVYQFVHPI
The following applies: protein: recombinant; tags: N-terminal GST; dsDNA, one strand shown. In short, it runs like this: as §1

Another assay concerns the target T10, ETV7 (Homo sapiens, UniProt Q9Y603 1-341).
T10 sequence: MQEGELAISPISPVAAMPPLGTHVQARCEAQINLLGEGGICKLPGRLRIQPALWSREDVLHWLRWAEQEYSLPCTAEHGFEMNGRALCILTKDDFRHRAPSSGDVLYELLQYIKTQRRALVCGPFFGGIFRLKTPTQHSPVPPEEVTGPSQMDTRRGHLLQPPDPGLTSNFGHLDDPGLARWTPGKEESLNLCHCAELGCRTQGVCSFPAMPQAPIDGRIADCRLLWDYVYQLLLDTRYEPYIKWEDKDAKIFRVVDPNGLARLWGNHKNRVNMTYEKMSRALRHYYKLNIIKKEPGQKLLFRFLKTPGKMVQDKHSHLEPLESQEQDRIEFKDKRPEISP
To be noted: protein: recombinant; tags: N-terminal GST; dsDNA, one strand shown. In short, it runs like this: as §1

A further assay deals with T11, ELF5 (Homo sapiens, UniProt Q9UKW6-2 1-255).
T11 sequence: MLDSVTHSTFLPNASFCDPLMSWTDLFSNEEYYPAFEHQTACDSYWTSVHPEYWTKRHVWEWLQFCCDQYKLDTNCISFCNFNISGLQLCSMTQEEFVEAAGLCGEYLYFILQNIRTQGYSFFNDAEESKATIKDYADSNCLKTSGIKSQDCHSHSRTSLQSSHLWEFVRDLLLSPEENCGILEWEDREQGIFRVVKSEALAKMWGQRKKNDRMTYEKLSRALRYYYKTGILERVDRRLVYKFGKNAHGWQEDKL
To be noted: protein: recombinant; tags: N-terminal GST; dsDNA, one strand shown. In short, it runs like this: as §1

The target of another assay is T12, ETV3 (Homo sapiens, UniProt P41162-2 1-143).
T12 sequence: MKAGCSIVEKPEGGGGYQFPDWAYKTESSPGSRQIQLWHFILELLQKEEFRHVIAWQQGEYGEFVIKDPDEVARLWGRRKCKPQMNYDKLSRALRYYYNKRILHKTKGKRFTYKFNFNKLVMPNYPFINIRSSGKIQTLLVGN
The following applies: protein: recombinant; tags: N-terminal GST; dsDNA, one strand shown. In short, it runs like this:
as §1

A further assay has as its target ETV6 (Homo sapiens, UniProt P41212 1-452). To be noted: protein: recombinant; tags: N-terminal GST; dsDNA, one strand shown. The gist of the method:
as §1

Sequence of CRX (O43186 whole entry): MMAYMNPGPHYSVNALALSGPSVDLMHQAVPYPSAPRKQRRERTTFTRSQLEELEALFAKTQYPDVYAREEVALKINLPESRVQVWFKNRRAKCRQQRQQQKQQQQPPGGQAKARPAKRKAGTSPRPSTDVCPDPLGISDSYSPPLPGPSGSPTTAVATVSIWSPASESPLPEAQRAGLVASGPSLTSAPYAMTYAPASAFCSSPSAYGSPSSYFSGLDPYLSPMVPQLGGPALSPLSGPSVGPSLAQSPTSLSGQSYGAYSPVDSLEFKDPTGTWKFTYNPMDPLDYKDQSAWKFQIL
Sequence of ETV6 (P41212 whole entry): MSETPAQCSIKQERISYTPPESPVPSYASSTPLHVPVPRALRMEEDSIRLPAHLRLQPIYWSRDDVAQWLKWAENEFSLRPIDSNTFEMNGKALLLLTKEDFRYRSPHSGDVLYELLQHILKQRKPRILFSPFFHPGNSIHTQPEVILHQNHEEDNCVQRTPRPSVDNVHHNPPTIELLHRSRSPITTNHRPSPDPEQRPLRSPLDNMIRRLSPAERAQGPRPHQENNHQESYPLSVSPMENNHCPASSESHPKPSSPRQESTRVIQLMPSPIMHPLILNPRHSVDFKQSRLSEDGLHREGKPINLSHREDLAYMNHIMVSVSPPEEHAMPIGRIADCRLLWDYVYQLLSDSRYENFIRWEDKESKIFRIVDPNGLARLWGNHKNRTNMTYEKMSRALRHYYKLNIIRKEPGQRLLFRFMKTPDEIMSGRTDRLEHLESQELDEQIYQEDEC

Turning to TTATGA, the binding signal with FEV was 1.07 fold enrichment (6-mer frequency, TF over GST control); in the assay with ETV5, 1.16 fold enrichment (6-mer frequency, TF over GST control); in the assay with HSF1 it was 1.45 fold enrichment (6-mer frequency, TF over GST control); with SPIC it was 1.26 fold enrichment (6-mer frequency, TF over GST control); with ELF4, 1.05 fold enrichment (6-mer frequency, TF over GST control); with ELK4, 1.07 fold enrichment (6-mer frequency, TF over GST control). The binding signal is 1.09 fold enrichment (6-mer frequency, TF over GST control) in the assay with ETV2; 1.31 fold enrichment (6-mer frequency, TF over GST control) with ELF3; 1.99 fold enrichment (6-mer frequency, TF over GST control) in the assay with CRX; 1.17 fold enrichment (6-mer frequency, TF over GST control) in the assay with ETV1; 1.23 fold enrichment (6-mer frequency, TF over GST control) in the assay with ERF; 1.22 fold enrichment (6-mer frequency, TF over GST control) with ETV3L. Besides, the binding signal is 1.13 fold enrichment (6-mer frequency, TF over GST control) with ETS2; 1.13 fold enrichment (6-mer frequency, TF over GST control) with SPDEF; 1.12 fold enrichment (6-mer frequency, TF over GST control) with ETV7; 1.09 fold enrichment (6-mer frequency, TF over GST control) with ELF5; 1.21 fold enrichment (6-mer frequency, TF over GST control) with ETV3; 1.19 fold enrichment (6-mer frequency, TF over GST control) with ETV6.

The values above are taken from paper PMC7862700, “An all-to-all approach to the identification of sequence-specific readers for epigenetic DNA modifications on cytosine”.
